According to PubChem BioAssay (EPA / NIEHS):
Records with an inconclusive call do not appear. The source holds several records for some structures; these can differ, active in one and inactive in another. The source made the active and inactive calls. The calls were made as follows, unless noted: active = hit-call score of the fitted dose curve at least 0.9, where 1 is the maximum; inactive = score below 0.9.

Assays:
[1] = CCTE_Padilla_ZF_Score.Edema: CCTE's 144 Hour Post-fertilization zebrafish Assay Score for Edema Malformation, Padilla Lab (AID 2284406)
Procedure, shortened: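 Edema scored at 6 dpf by two blinded observers under a stereo microscope, in single outbred wild-type larvae exposed from 6-8 hpf in sealed wells (Hanks', 26C, 14:10 h light) and chemical-free after a 5 dpf rinse.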

[2] = CCTE_Padilla_ZF_Score.Spine: CCTE's 144 Hour Post-fertilization zebrafish Assay Score for Spine Malformation, Padilla Lab (AID 2284407)
Procedure, shortened: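 Spine malformation scored at 6 dpf by two independent blinded observers under stereomicroscope, after static sealed exposure from 6–8 hpf at 26C in Hanks' solution with rinse on 5 dpf. Positive-direction fit against DMSO control.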

[3] = CCTE_Padilla_ZF_Score.Swim_bladder: CCTE's 144 Hour Post-fertilization zebrafish Assay Score for Swim Bladder Malformation, Padilla Lab (AID 2284408)
Procedure, shortened: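 Swim bladder inflation scored at 6 dpf by two blinded observers under a stereo microscope. Exposure ran from 6–8 hpf in sealed wells of 10% Hanks' at 26C, with rinsing at 5 dpf; DMSO served as baseline.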

[4] = CCTE_Padilla_ZF_Score.Position: CCTE's 144 Hour Post-fertilization zebrafish Assay Score for Position, Padilla Lab (AID 2284409)
Procedure, shortened: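 Wild-type zebrafish embryos (with chorions) exposed singly from 6–8 hpf in sealed wells of Hanks' solution at 26C, rinsed at 5 dpf. At 6 dpf, blinded assessors scored abnormal water-column position by brightfield stereomicroscopy, relative to DMSO.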

[5] = CCTE_Padilla_ZF_Score.Living: CCTE's 144 Hour Post-fertilization zebrafish Assay Score for Viability, Padilla Lab (AID 2284410);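 also: larval death at 6 dpf judged by absent heartbeat or coagulation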
Procedure, shortened: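 Mortality at 6 dpf, judged as absent heartbeat or coagulation by two blinded observers, after sealed static exposure beginning at 6–8 hpf at 26C. Larvae were rinsed free of chemical at 5 dpf, and activity was fitted relative to DMSO.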

[6] = CCTE_Padilla_ZF_Score.General: CCTE's 144 Hour Post-fertilization zebrafish Assay Score for General Malformation, Padilla Lab (AID 2284411)
Procedure, shortened: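 Malformation, death and hatching were scored at 6 dpf by two blinded observers under a stereo microscope. Embryos were dosed singly from 6-8 hpf in sealed plates of 10% Hanks' at 26C and rinsed on 5 dpf; DMSO baseline.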

[7] = CCTE_Padilla_ZF_Score.Tail: CCTE's 144 Hour Post-fertilization zebrafish Assay Score for Tail Malformation, Padilla Lab (AID 2284414)
Procedure, shortened: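 Tail malformations were scored at 6 dpf by two blinded assessors under a stereo microscope. Chorionated embryos had been exposed from 6-8 hpf in sealed wells of 10% Hanks' at 26 C, then rinsed free of chemical at 5 dpf.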

[8] = CCTE_Padilla_ZF_Score.Blood_pooling: CCTE's 144 Hour Post-fertilization zebrafish Assay Score for Blood Pooling, Padilla Lab (AID 2284415)
Procedure, shortened: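 Blood pooling was scored at 6 dpf under a stereo microscope by two blinded assessors, fitted upward against DMSO. Single embryos were dosed at 6–8 hpf in 10% Hanks', kept sealed at 26C (14:10 h cycle) and rinsed at 5 dpf.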

[9] = tested on: SRY-box transcription factor 17 (SOX17) Protein Expression, Deisenroth Lab, SOX17 (gene 64321); assay: CCTE_Deisenroth_DEVTOX-GLR_Endo_SOX17: CCTE's DevTox GLR-Endo Assay Evaluation of SRY-box transcription factor 17 (SOX17) Protein Expression, Deisenroth Lab (AID 2284413)
Procedure, shortened: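 RUES2-GLR human pluripotent cells were seeded 24 h, then differentiated toward endoderm for 48 h with two chemical exposures 24 h apart (10-point series, 1 nM - 200 uM). Nuclei-stained fixed cells were imaged; endpoint is percent change in SOX17+ cells versus 0.2% DMSO.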

[10] = tested on: SRY-box transcription factor 2 (SOX2) Protein Expression, Deisenroth Lab, SOX2 (gene 6657); assay: CCTE_Deisenroth_DEVTOX-GLR_Endo_SOX2: CCTE's DevTox GLR-Endo Assay Evaluation of SRY-box transcription factor 2 (SOX2) Protein Expression, Deisenroth Lab (AID 2284412; active = hit-call score of the fitted dose curve at least 0.9, where 1 is the maximum)
Procedure, shortened: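 Endpoint is percent SOX2-positive cells (SOX2+ count/total cells) minus 0.2% DMSO control, from high-content imaging of fixed, nuclear-stained RUES2-GLR cells. Dosing twice at 24 h intervals over 48 h differentiation, 1 nM–200 uM in 10 points.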

Measured: AC50

O=C(O)C(F)(F)C(F)(F)C(F)(F)C(F)(F)C(F)(F)F
not listed: [9] | [10]
inactive: all other assays above

Oc1c(Cl)c(Cl)c(Cl)c(Cl)c1Cl
active: [6] 0.681 µM

O=S(=O)(O)C(F)(F)C(F)(F)C(F)(F)C(F)(F)C(F)(F)C(F)(F)F
active: [1] 29.6 µM | [3] 38.9 µM | [4] 87.5 µM | [5] 88.7 µM | [6] 83.7 µM
inactive: [1] | [2] | [3] | [4] | [5] | [6] | [7] | [8]

NS(=O)(=O)C(F)(F)C(F)(F)C(F)(F)C(F)(F)C(F)(F)C(F)(F)C(F)(F)C(F)(F)F
inactive: [2] | [4] | [7] | [8]
active: [1] 0.582 µM | [3] 0.321 µM | [5] 1.76 µM | [6] 0.453 µM

CC1=C2C[C@H]3[C@@H](CC=C4C[C@@H](O)CC[C@@]43C)[C@@H]2CC[C@]12O[C@@H]1C[C@H](C)CN[C@H]1[C@H]2C
inactive: [9]

C=CC(N)=O
inactive: [10] | [9]

O=S(=O)(O)C(F)(F)C(F)(F)C(F)(F)C(F)(F)F
not listed: [9] | [10]
inactive: all other assays above

O=C(O)C(F)(F)C(F)(F)C(F)(F)C(F)(F)C(F)(F)C(F)(F)C(F)(F)C(F)(F)C(F)(F)F
active: [3] 11.5 µM | [5] 17.5 µM | [6] 11.5 µM
not listed: [9] | [10]
inactive: all other assays above

O=C(O)C(F)(F)C(F)(F)C(F)(F)C(F)(F)C(F)(F)C(F)(F)C(F)(F)C(F)(F)F
inactive: [2] | [7] | [8]
active: [1] 30.6 µM | [3] 30 µM | [4] 88.1 µM | [5] 81.2 µM | [6] 31.2 µM
